Reference: PubChem BioAssay (EPA / NIEHS)
Where “and” joins values, the source holds several entries; their conditions need not be identical. Equal values may be shown once. Calls of active or inactive are those of the source. How the source made its calls: active means hit-call score of the fitted dose curve at least 0.9, where 1 is the maximum; inactive means score below 0.9.

read-out: Collagen I, COL1A1 (gene 1277); assay: BSK_hDFCGF_CollagenI: BioMAP Diversity Plus: hDFCGF Assay for Collagen I Biomarker Activity (AID 2284250); conditions: primary human foreskin fibroblasts
Procedure: BSK_hDFCGF is a cell-based, multiplexed-readout assay that uses foreskin fibroblast, a human skin primary cell, with measurements taken at 24 hours after chemical dosing in a 96-well plate.BSK_hDFCGF_CollagenI is an assay component measured in the BSK_hDFCGF assay. It measures Collagen I antibody related to regulation of gene protein expression using ELISA technology.Data from the assay component BSK_hDFCGF_CollagenI was analyzed at the endpoint, BSK_hDFCGF_CollagenI, in the positive analysis fitting direction relative to DMSO as the negative control and baseline of activity. Using a type of binding reporter, gain or loss-of-signal activity can be used to understand protein changes. To generalize the intended target to other relatable targets, this assay endpoint is annotated to the 'cell adhesion molecules' intended target family, where the subfamily is 'collagen'.
The levels of cell surface (or secreted, indicated by the prefix "s") biomarker endpoints were measured by ELISA. Overt cytotoxicity to cells in confluent adherent cultures (all systems other than the BT system) was assessed by measuring total protein levels using sulforhodamine B (SRB) staining in parallel cultures at the time of biomarker measurements, indicated as SRB endpoints. For proliferation assays for adherent cell types, individual cell types are cultured at sub-confluence and relative cell numbers quantified by SRB staining at time points optimized for each system (48 h: 3C and CASM3C systems; 72 h: BT and HDF3CGF systems; 96 h: SAg system). SRB was performed by staining cells with 0.1% SRB after fixation with 10% TCA and reading wells at 560 nm.Viability and proliferation of PBMC (T cells) was quantified by Alamar Blue reduction for the SAg and BT systems. For PBMC viability (referred to as PBMC Cytotoxicity within the assay endpoint names), cells were plated (75,000/well in a 96-well plate) and then chemical samples added for 1 h before addition of activators, SEB and TSST-1 (20 ng/mL final concentration each). Cells were incubated for 90 h. Then, Alamar Blue (20 uL/well) (Invitrogen, Cat DAL1100) was added for 6 h, and the plates were read with a fluorescence microplate reader at 546/580 nm (excitation/emission). For PBMC proliferation, cells were plated and activated as above but incubated for only 16 h prior to addition of Alamar Blue. Plates were read after 6 h.

SMILES | outcome | AC50
NCCNCCN | inactive | 
Cc1cc(C2(c3cc(C)c(O)cc3C)OS(=O)(=O)c3ccccc32)c(C)cc1O | inactive | 
C[C@H]1C[C@@H]2[C@H]([C@@H](O)C[C@@]3(C)[C@H]2CC[C@]3(O)C(=O)CO)[C@@]2(C)C=CC(=O)C=C12 | inactive | 
OC[C@H]1O[C@H](O[C@]2(CCl)O[C@H](CCl)[C@@H](O)[C@@H]2O)[C@H](O)[C@@H](O)[C@H]1Cl | inactive | 
OC1OC[C@@H](O)[C@H](O)[C@H]1O (some centres not stated) | inactive | 
COc1cc(C=O)ccc1OC(=O)C(C)C | inactive | 
C=CCOC(=O)CCC1CCCCC1 | inactive | 
Nc1cc([N+](=O)[O-])ccc1O | inactive | 
CCC(=O)OCc1ccccc1 | inactive | 
CC(=O)OCCC(C)CC(C)(C)C (configuration not stated) | inactive | 
CC[Si](OC(C)=O)(OC(C)=O)OC(C)=O | inactive | 
CC(=O)[C@H]1CC[C@H]2[C@@H]3CC=C4C[C@@H](O)CC[C@]4(C)[C@H]3CC[C@]12C |  | 5.65 µM (active) and 9.87 µM (active)
